Here are results for 23 compounds from ChEMBL document CHEMBL1157539, “Thousands of chemical starting points for antimalarial lead identification” (Nature, 2010).

What all share (assay type): functional
Assay [1] deals with Plasmodium falciparum. Put plainly: GSK_TCMDC: Inhibition of Plasmodium falciparum 3D7 in whole red blood cells, using parasite LDH activity as an index of growth. Test compounds present at 2uM.
In assay [2] the test system is Plasmodium falciparum. Put plainly: GSK_TCMDC: Inhibition of Plasmodium falciparum Dd2 in whole red blood cells, using parasite LDH activity as an index of growth. Test compounds present at 2uM.
In another assay the test system is HepG2. Put plainly: GSK_TCMDC: Percent inhibition of human HepG2 cell line. Test compounds present at 10uM.

For the compound `CS(=O)(=O)CCN(CCS(C)(=O)=O)Cc1ccc(-c2ccc3ncnc(Nc4ccc(OCc5cccc(F)c5)c(Cl)c4)c3c2)o1.Cc1ccc(S(=O)(=O)O)cc1`, the Inhibition with Plasmodium falciparum [1] amounted to 90%; in the assay on Plasmodium falciparum [2], 27%; in the assay on HepG2, 0%.

Regarding `Cc1cc(OCCCNC(=N)c2ccc3ccccc3c2)c(C(C)C)cc1Cl.Cc1ccc(S(=O)(=O)O)cc1`, the Inhibition was determined as 95% in the assay on Plasmodium falciparum [1], 10% in the assay on Plasmodium falciparum [2] and 89% in the assay with HepG2.

With `COc1ccc2c(NCCc3ccccc3)cc(-c3ccccc3)nc2c1.Cl`, the Inhibition with Plasmodium falciparum [1] worked out at 98%; in the assay on Plasmodium falciparum [2] it was 1%; with HepG2, 13%.

`O=C(NCCCCN1CCC(c2ccc3c(c2OCC2CC2)CCCC3)CC1)c1ccc(NC(=O)c2ccc(Cl)cc2)cc1`: the Inhibition with Plasmodium falciparum [1] turned out to be 100%; in the assay with Plasmodium falciparum [2], 93%; with HepG2 it was 23%.

With `Br.Oc1ccc(CCNCCCCCCNCCc2ccc(Br)cc2)cc1O`, the results for the Inhibition in the assay on Plasmodium falciparum [1], in the assay with Plasmodium falciparum [2] and in the assay with HepG2 were 99%, 5% and 2%, respectively.

Regarding `CCN(CC)CCN(CCCc1ccc(-c2ccc(C(F)(F)F)cc2)cc1)C(=O)Cn1c(CCc2cccc(F)c2F)nc(=O)c2c1CCC2.O=C(O)C(O)C(O)C(=O)O`, the Inhibition in the assay with Plasmodium falciparum [1] was 92%; with Plasmodium falciparum [2] it was 27%; in the assay with HepG2 it was 38%.

On to `CO/C(=C\C=C\c1cc2cc(Cl)c(Cl)cc2[nH]1)C(=O)NC1CC2CCC(C1)N2C.Cl` (centres undefined), for which the Inhibition in the assay with Plasmodium falciparum [1] was found to be 88%; with Plasmodium falciparum [2], 23%; with HepG2, 46%.

`O=C(Nc1ccc(Cl)cc1)c1cc(Cl)cc2nc(C(F)(F)F)[nH]c12`: the figures for the Inhibition with Plasmodium falciparum [1], in the assay with Plasmodium falciparum [2] and in the assay on HepG2 were 100%, 100% and 87%, respectively.

As to `CCCCNC(=N)c1ccc(OCCCCCOc2ccc(C(=N)NCCCC)cc2)cc1.Cl`, the Inhibition in the assay on Plasmodium falciparum [1] is 99%; in the assay with Plasmodium falciparum [2] it was 99%; in the assay on HepG2, 19%.

As to `Cc1ccc(-n2ncc(C(=O)Nc3cc(Cl)cc(Cl)c3)c2C2CCNCC2)cc1C.Cl`, the Inhibition with Plasmodium falciparum [1] stood at 100%; in the assay on Plasmodium falciparum [2], 77%; with HepG2, 65%.

In the case of `CC(C)(C)C/C=C\c1ccc(C(=O)NCC2CC2)cc1`, the Inhibition in the assay on Plasmodium falciparum [1] was found to be 94%; in the assay on Plasmodium falciparum [2], 88%; with HepG2 it was 0%.

Consider `Cc1cccc2nc(-c3ccc(-c4cccc(CN5CCN(c6ccncc6)CC5)c4)cc3)[nH]c12.O=C(O)C(F)(F)F`, for which the Inhibition in the assay with Plasmodium falciparum [1] is 100%; in the assay on Plasmodium falciparum [2] it was 99%; in the assay with HepG2, 50%.

Consider `Cl.O=S(=O)(Nc1cc2c(cc1O)CCNCC2)c1ccc(-c2ccc(Cl)cc2)cc1`, for which the Inhibition in the assay with Plasmodium falciparum [1] is listed as 99%; in the assay on Plasmodium falciparum [2], 0%; in the assay on HepG2 it was 10%.

`O=C(Nc1cc(Oc2ccc(O)cc2)cc([N+](=O)[O-])c1)c1cc(-c2ccc(F)cc2)no1`: the Inhibition in the assay on Plasmodium falciparum [1] was 88%; in the assay with Plasmodium falciparum [2] it was 37%; with HepG2 it was 61%.

Consider `Br.CC1(C)NC(N)=NC(=N)N1OCCc1cccc2ccccc12`, for which the Inhibition in the assay with Plasmodium falciparum [1] is on record as 95%; in the assay on Plasmodium falciparum [2] it was 97%; in the assay with HepG2 it was 57%.

As to `Cc1cc(CNCCCCCCCNCc2cccc([N+](=O)[O-])c2)ccc1O`, the results for the Inhibition in the assay with Plasmodium falciparum [1], in the assay with Plasmodium falciparum [2] and in the assay with HepG2 were 100%, 0% and 6%, respectively.

As for `O=C(O)/C=C\C(=O)O.c1ccc(COc2ccnc(NCCCOc3cccc(CN4CCCCC4)c3)c2)cc1`, the Inhibition in the assay on Plasmodium falciparum [1] stood at 100%; in the assay with Plasmodium falciparum [2], 51%; in the assay on HepG2, 22%.

`CCOc1cccc(C2c3c(oc4ccccc4c3=O)C(=O)N2CCN(CC)CC)c1` (centres undefined): the Inhibition in the assay with Plasmodium falciparum [1] is 100%; with Plasmodium falciparum [2] it was 66%; in the assay on HepG2, 5%.

For `O=C(Nc1ccc([N+](=O)[O-])cc1Cl)c1cc2ccccc2cc1O`, the Inhibition with Plasmodium falciparum [1] is recorded as 94%; in the assay on Plasmodium falciparum [2] it was 28%; with HepG2 it was 6%.

On to `Clc1ccccc1/C=C/c1cncnc1Nc1ccc2[nH]c(Cc3ccccc3)nc2c1`, for which the Inhibition with Plasmodium falciparum [1] was 96%; in the assay with Plasmodium falciparum [2], 26%; in the assay on HepG2, 4%.

Take `O=C(O)C(F)(F)F.O=S(=O)(NCCN1CCCC1)c1ccc(-c2cccc(CNCc3ccc(F)cc3)c2)cc1`: the Inhibition is given as 100% in the assay with Plasmodium falciparum [1], 41% in the assay with Plasmodium falciparum [2] and 76% with HepG2.

With `Cc1cnc(C(=O)Nc2ccc(-c3cccc(-c4nc5ccccc5[nH]4)c3)cc2)cn1`, the Inhibition in the assay on Plasmodium falciparum [1] stood at 93%; in the assay with Plasmodium falciparum [2] it was 8%; with HepG2, 77%.

`c1ccc([C@H]2CN3CCSC3=N2)cc1` [LEVAMISOLE]: the Inhibition is 93% with Plasmodium falciparum [1], 1% in the assay with Plasmodium falciparum [2] and 11% in the assay with HepG2.
